Potency data for 40 molecules are collected here from PubChem BioAssay (NCATS).

Inconclusive results are not listed. A call without a number means that no potency is given here. Active and inactive are the calls of the source. Calls come from the whole dose curve; as a rule, active = well fitted inhibition curve with a large enough effect; inconclusive = small, poorly fitted or top-dose-only effect; inactive = flat fitted curve, though single readings scatter. Numbered stars: 1 amine (or outer) side, 2 acyl side, 3 side chain; on linkers, the order of the positions; unused ones are H or OH. Bridge positions count the residues as written; N and C are the ends. Square brackets hold non-standard residues; d marks the D form. Peptide text beside a SMILES is read from it. I, II: the chains in the order shown. Actinocin(9to1) = Cc1c2oc3c(C)ccc(C(=O)[*:1])c3nc-2c(C(=O)[*:2])c(N)c1=O; NMeV = CN[C@H](C(=O)O)C(C)C; Sar = CNCC(=O)O
Potency is the fitted concentration of half-maximal effect.

The assay has as its system CP203. Nature of the assay: qHTS profiling for inhibitors of Plasmodium falciparum proliferation (AID 504749). Note: nearly all actives have a fitted effect of over 60% in size. Conditions: P. falciparum in erythrocytes, SYBR Green DNA, 72 h; series mostly up to 28.7 µM. The source says: NIH National Institute of Allergy and Infectious Diseases [NIAID] NIH Chemical Genomics Center [NCGC] MLPCN Grant: None Assay Provider: Xinzhuan Su, NIAID NCGC Assay Overview: Plasmodium falciparum is a virulent malarial parasite that kills 1-2 million people worldwide each year. Transmitted by mosquitoes, the sporozoite form of the parasite enters the blood stream to infect hepatocytes, where they become merozoites that infect red blood cells (erythrocytes). Within erythrocytes, merozoites begin a […] cycle of growth and division, after which the parasite is released to infect new red blood cells. Gametocytes, which form within erythrocytes as well, circulate in the bloodstream and are ingested by the mosquito, thereby completing the life cycle. To profile malarial isolates for differential chemical responses and to identify inhibitors of malarial growth, an assay that measures P. falciparum growth and replication within erythrocytes was employed. This assay uses a DNA binding fluorescent dye (SYBR Green) to detect parasite DNA following cell lysis. Because mature erythrocytes lack DNA, only Plasmodium-derived DNA is detected.
NCGC Assay Protocol Summary: The SYBR Green viability assay was adapted from a method described previously (Plouffe et al., 2008). For screening 3 ul culture medium was dispensed into 1536 well black clear bottom plates (Aurora Biotechnologies) using a Multidrop Combi (Thermo Fisher Scientific Inc.), 23 nL compounds in DMSO were added by a pin tool (Kalypsys), and 5 ul of erythrocytes infected with P. falciparum (0.3% parasitemia, 2.5% hematocrit final concentration) were added. The plates were incubated at 37 C in a humidified incubator in 5% CO2 for 72 h, and 2 ul lysis buffer (20 mM Tris HCl, 10 mM EDTA, 0.16% saponin, 1.6% triton X, 10X SYBR Green I supplied as 10,000X […] by Invitrogen) was added to each well. The plates were mixed for 25 sec with gentle shaking and incubated overnight at room temperature in the dark. The following morning, fluorescence intensity at 485(14) nm excitation and 535(25) nm emission wavelengths was measured on an EnVision (Perkin Elmer) plate reader. Plate reads were normalized relative to the control inhibitor (0.29 uM artemisinin) and vehicle (DMSO) wells present on each plate and then corrected by an algorithm using vehicle-only control plates at the beginning and end of the compound plate stack.
(qHTS replaces the single test concentration by a dilution series.)
Regarding `Cc1cc(N)c2cc(NC(=O)Nc3ccc4nc(C)cc(N)c4c3)ccc2n1`, the Potency is 5.36 µM (active).

Consider `CN1CCC[C@@H]1c1cccnc1`, for which the Potency entry was “inactive”.

For `CCC(C(=O)OCCN(CC)CC)c1ccccc1` (stereo not given), the Potency result was “inactive”.

As for `CCOC(=O)OC(C)OC1=C(C(=O)Nc2ccccn2)N(C)S(=O)(=O)c2ccccc21` (stereo not given), the Potency entry is “inactive”.

Regarding `C[C@H]1[C@H](NC(=O)/C(=N/OC(C)(C)C(=O)O)c2csc(N)n2)C(=O)N1S(=O)(=O)O` (stereo in doubt), the Potency result was “inactive”.

In the case of `CCCCCCCCCCCCCCCCCC(=O)OCC(O)CO` (stereo not given), the Potency entry is “inactive”.

`CC(=O)N/N=C/c1ccc([N+](=O)[O-])o1`: the Potency result was “inactive”.

Consider `Cc1ncc(CSSCc2cnc(C)c(O)c2CO)c(CO)c1O`, for which the Potency result is “inactive”.

Turning to `O=S1(=O)c2cccc3cccc(c23)N1CCCN1CCN(c2ccc(F)cc2)CC1`, the Potency result is “inactive”.

With `CC1(C)CCC(NC(=O)[C@@H](N)CCC(=O)O)CC1`, the Potency result is “inactive”.

As for `C[C@H](O)C(=O)Nc1c(I)c(C(=O)NC(CO)CO)c(I)c(C(=O)NC(CO)CO)c1I`, the Potency result was “inactive”.

On to `NCCCC[C@H](N[C@@H](CCc1ccccc1)C(=O)O)C(=O)N1CCC[C@H]1C(=O)O`, for which the Potency entry was “inactive”.

Regarding `COc1cccc(CCc2ccccc2OCC(CN(C)C)OC(=O)CCC(=O)O)c1` (stereo not given), the Potency was 3.38 µM (active).

As to `N[C@@H](Cc1cnc[nH]1)C(=O)O`, the Potency entry is “inactive”.

Regarding `CCOc1ccc2nc3cc(N)ccc3c(N)c2c1`, the Potency is 16.9 µM (active).

Regarding `COCc1c(C(C)C)nc(C(C)C)c(/C=C/[C@@H](O)C[C@@H](O)CC(=O)O)c1-c1ccc(F)cc1`, the Potency result is “inactive”.

As for `COc1ccc(CN2CCN(C(c3ccc(F)cc3)c3ccc(F)cc3)CC2)c(OC)c1OC`, the Potency is 13.5 µM (active).

Take `Oc1ccc(O)cc1`: the Potency was 15.1 µM (active).

For the molecule `Cc1c(C(N)=O)cc([N+](=O)[O-])cc1[N+](=O)[O-]`, the Potency entry is “inactive”.

Turning to `Cc1cc(=O)n(-c2ccccc2)n1C`, the Potency entry is “inactive”.

As to `N[C@H](CO)C(=O)O`, the Potency result is “inactive”.

For `NCCc1ccn[nH]1`, the Potency result was “inactive”.

On to `O=C(CCN1CCC(c2ccccc2)C1)c1ccc2c(c1)OCCO2` (stereo not given), for which the Potency entry was “inactive”.

For `CCCCCCCCCCCCCCCC[N+](C)(C)CCN(Cc1ccc(OC)cc1)c1ncccn1`, the Potency entry is “inactive”.

In the case of `CC(C)(C)CC(C)(C)c1ccc(O)c(Cc2ccc(Cl)cc2Cl)c1`, the Potency was 1.69 µM (active).

As for `CCCCCCC[N+](CC)(CC)CCCCc1ccc(Cl)cc1`, the Potency was 1.81 µM (active).

As to `Cc1ccc(O)c2ncccc12`, the Potency result was “inactive”.

On to `CN=C(NC#N)Nc1ccc(C2=NNC(=O)CC2C)cc1` (stereo not given), for which the Potency result is “inactive”.

With `CCCCCCCCCCCCCCCCOP(=O)([O-])OCC[N+](C)(C)C`, the Potency result was “inactive”.

Regarding `CC[N+](CC)(CCNC(=O)C(=O)NCC[N+](CC)(CC)Cc1ccccc1Cl)Cc1ccccc1Cl`, the Potency was 1.35 µM (active).

Consider `COc1cccc2c1C(=O)c1c(O)c3c(c(O)c1C2=O)C[C@@](O)(C(C)=O)C[C@@H]3O[C@H]1C[C@H](N)[C@H](O)[C@H](C)O1`, for which the Potency is 8.49 µM (active).

As to `CCOc1ccc(NC(=O)CC(C)O)cc1` (stereo not given), the Potency entry was “inactive”.

On to `CC(C)(C(=O)c1cccnc1)c1cccnc1`, for which the Potency result is “inactive”.

In the case of `Cc1c(C)n(Cc2ccccc2)c2ccc(C(=O)OCCN(C)C)cc12`, the Potency entry was “inactive”.

Turning to `O=C1CCC(c2ccc(-n3ccnc3)cc2)=NN1`, the Potency entry was “inactive”.

`CCOC(=O)COc1ccc2c(C)c(CCN(CC)CC)c(=O)oc2c1Cl`: the Potency result was “inactive”.

For `Cc1c2oc3c(C)ccc(C(=O)N[C@@H]4C(=O)N[C@H](C(C)C)C(=O)N5CCC[C@H]5C(=O)N(C)CC(=O)N(C)[C@@H](C(C)C)C(=O)O[C@@H]4C)c3nc-2c(C(=O)N[C@@H]2C(=O)N[C@H](C(C)C)C(=O)N3CCC[C@H]3C(=O)N(C)CC(=O)N(C)[C@@H](C(C)C)C(=O)O[C@@H]2C)c(N)c1=O` (I: T[dV]P[Sar][NMeV] / II: T[dV]P[Sar][NMeV]; ester I:1-I:C, II:1-II:C; linker I:N-II:N via Actinocin(9to1)), the Potency is 0.006 µM (active).

`Nc1ccc(C(=O)Nc2ccccc2N)cc1`: the Potency result was “inactive”.

As to `O=C(Nc1ccc(Cl)c(Cl)c1)C1CC1`, the Potency result was “inactive”.

In the case of `C[C@@H]1C(=O)NC2=Nc3cccc(Cl)c3CN21`, the Potency result was “inactive”.
